EBI2 block: antagonists of human EBI2 receptor; EBI2 beta-arrestin recruitment, luminescence, 7a,25-OHC stimulated; AID 651636; inhibition, % at 5 µM; 0.81% of 360,000 active; in the data active = inhibition above about 38%;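 also: enzyme fragment complementation signal reports receptor beta-arrestin coupling in cells; 0% = agonist plus DMSO wells and 100% = wells without agonist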
SENP6 block: SENP6 protease inhibition; Q9GZR1; Recombinant SENP6 catalytic domain, aminoluciferin luminescence; inhibition, % at 10 µM; 1.8% of 330,000 active;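 active = inhibition above about 50% at the single tested dose, limit read from the data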;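 also: plate controls were DMSO wells with enzyme for no effect and DMSO wells lacking enzyme for full effect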
SENP8 block-1: blocks the human protease SENP8; 1.2% of 330,000 active; inhibition, % at 10 µM; purified SENP8, Z-RLRGG-aminoluciferin cleavage, luminescence; in the data active = inhibition above about 50%
Target sequence (Q96LD8 whole entry, looked up): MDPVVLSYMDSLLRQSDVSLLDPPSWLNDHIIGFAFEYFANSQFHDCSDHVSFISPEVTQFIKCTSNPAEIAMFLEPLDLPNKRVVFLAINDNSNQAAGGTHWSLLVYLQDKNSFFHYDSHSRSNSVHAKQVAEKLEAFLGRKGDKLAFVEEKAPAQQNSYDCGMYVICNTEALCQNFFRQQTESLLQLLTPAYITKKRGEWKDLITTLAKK
SENP7 inh: SENP7 protease inhibition | recombinant SENP7, Z-RLRGG-aminoluciferin luminescence, 40 min | inhibition, % at 5 µM | Q9BQF6 | 1.5% of 330,000 active;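 active = inhibition above about 50% at the single test dose, limit read from the data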;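 also: plate controls were DMSO with enzyme for no effect and no enzyme buffer wells for full effect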
Target sequence (Q9BQF6 706-1050 limits assumed): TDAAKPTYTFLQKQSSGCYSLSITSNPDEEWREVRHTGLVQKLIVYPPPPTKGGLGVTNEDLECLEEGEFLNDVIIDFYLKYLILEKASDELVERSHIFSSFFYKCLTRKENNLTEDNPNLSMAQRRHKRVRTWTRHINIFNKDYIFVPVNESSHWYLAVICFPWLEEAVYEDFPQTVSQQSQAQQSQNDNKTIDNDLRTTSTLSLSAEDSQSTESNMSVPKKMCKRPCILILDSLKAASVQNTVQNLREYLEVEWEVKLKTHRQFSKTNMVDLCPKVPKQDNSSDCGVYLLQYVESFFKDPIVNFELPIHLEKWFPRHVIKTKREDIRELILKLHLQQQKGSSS
SENP8 block-2: blocks human SENP8 cleavage of Nedd8 substrate; Q96LD8; recombinant SENP8, Nedd8 substrate fluorescence; inhibition, % at 20 µM; 0.64% of 360,000 active; in the data active = inhibition mostly above about 40%, no sharp cut-off; inactive = mostly below about 27%
AHR act: activators of human aryl hydrocarbon receptor; activation, % at 5 µM; 2.5% of 320,000 active; AID 2796; AHR-responsive luciferase reporter cells, luminescence; in the data active = activation above about 47%;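 also: 0% = vehicle wells and 100% = reference agonist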
SENP8 conf: confirmation of human SENP8 protease inhibitors. AID 488912. 40% of 6,200 active. Recombinant SENP8, Z-RLRGG-aminoluciferin luminescence, 60 min. shares compounds with SENP7 inh. inhibition, % at 12.5 µM;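 active = mean inhibition across replicates above about 50%, limit read from the data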
SENP6 conf: confirmation of human SENP6 protease inhibitors; shares compounds with SENP7 inh; recombinant SENP6, Z-RLRGG-aminoluciferin luminescence; inhibition, % at 12.5 µM; 58% of 6,200 active; AID 488915
SENP7 confirm: confirmation of human SENP7 protease inhibitors; shares compounds with SENP7 inh; recombinant SENP7, Z-RLRGG-aminoluciferin luminescence, 40 min; inhibition, % at 12.5 µM; 69% of 6,200 active
Casp3 select: selectivity test for SENP inhibitors: human caspase-3 inhibition; inhibition, % at 12.5 µM; 60% of 6,200 active; shares compounds with SENP7 inh; purified caspase-3, Z-DEVD-aminoluciferin luminescence, 60 min;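 active = mean inhibition above about 50%, limit read from the data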;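 also: plate controls were enzyme with DMSO for no effect and wells without caspase-3 for full effect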
Luc interf: luminescence interference (SENP counter-screen); shares compounds with SENP7 inh; Pre-incubated SENP8/Z-RLRGG-aminoluciferin, luciferase luminescence interference; inhibition, % at 12.5 µM; 39% of 6,200 active; AID 488919;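 active = mean inhibition above about 50% when retested at one dose, limit read from the data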;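 also: plate controls were DMSO wells with completed reaction for no effect and substrate without enzyme for full effect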
* = called active by the depositor; . = no result shown. Shown are actives, neighbours in structure and some others; about 5% of the full set was active somewhere.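 The calls were made as follows, unless noted: active = mean inhibition above about 50% in the one-dose retest (limit read from the data); inactive = the rest.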

SMILES	EBI2 block	SENP6 block	SENP8 block-1	SENP7 inh	SENP8 block-2	AHR act	SENP8 conf	SENP6 conf	SENP7 confirm	Casp3 select	Luc interf
COCCOC(=O)CSc1ncccc1-c1nc2cc(C)c(C)cc2[nH]1	7	21	93*	95*	-439	13	93*	96*	102*	96*	96*
N/C(=N\OC(=O)c1ccccc1Cl)c1cccc([N+](=O)[O-])c1	4	75*	67*	90*	15	17	59*	60*	91*	59*	81*
Cc1ccccc1-c1nc2cc(Cl)ccc2o1	6	16	58*	81*	10	75*	10	69*	94*	44	13
COc1ccc(C2=CC(=O)C[C@H](c3ccc4c(c3)OCO4)C2)cc1	41	-3	-3	2	20	16	.	.	.	.	.
CCOc1ccc(/C=N/NC(=O)c2[nH]ncc2Br)c(O)c1	7	99*	98*	102*	-7	-2	99*	100*	103*	99*	52*
N/C(=N\OC(=O)c1ccc(Cl)cc1Cl)c1ccccn1	-17	99*	96*	99*	15	7	97*	98*	102*	98*	95*
CCC(CC)c1nnc(NC(=O)CCCN2C(=O)c3ccccc3C2=O)s1	-7	-8	-6	-6	13	0	.	.	.	.	.
Cc1ccc(S(=O)(=O)NCCc2nnc3ccc(SCC(=O)Nc4nc5ccccc5s4)nn23)cc1	.	-15	-3	-1	.	4	.	.	.	.	.
COc1cc2sc3ccc(-c4ccc(N(C)C)nc4)cc3c(=O)c2cc1OC	.	79*	74*	56*	.	-3	12	14	-4	14	-1
Cc1ccc(NC(=O)c2ccc(Cl)c(S(=O)(=O)N3CCCCCC3)c2)nc1	3	2	3	-12	22	9	.	.	.	.	.
COCCNC(=O)C(c1ccc(C)o1)N(C(=O)c1snc(C(N)=O)c1N)c1ccc(C)cc1 (stereo unspecified)	14	-3	-17	-11	-274	2	.	.	.	.	.
Cc1cccc(NC(=O)c2ccc3c(c2)OCCO3)c1	-1	86*	85*	92*	9	.	7	93*	101*	94*	90*
C/C(=N\NC(=O)CNc1cccc2ccccc12)c1ccccc1	9	73*	54*	19	-351	22	0	4	10	1	0
CN(C)c1ccc(/C=N/N=C/c2ccccc2O)cc1	35	86*	84*	97*	-26	9	47	58*	61*	59*	34
O=C(Nc1cccc(C(=O)N2CCCC2)c1)C1CC1	-1	.	.	.	3	.	.	.	.	.	.
COC(=O)c1ccccc1NC(=O)c1c(Br)cnn1C	10	-1	12	0	31	3	.	.	.	.	.
CC(C)Oc1cccc(C(=O)Nc2nnc([C@H]3C[C@H](O)[C@@H](CO)O3)s2)c1	-3	.	.	.	1	.	.	.	.	.	.
Cc1ccc(N/C=C/C(=O)c2ccccc2)cc1Br	15	63*	45	83*	-153	55*	4	4	6	23	11
O=C(NC1=NCCS1)C1COc2ccccc2O1 (stereo unspecified)	-12	82*	64*	85*	21	0	77*	76*	95*	94*	85*
CCOC(=O)[C@]12CCC=C1N(CCC1=CCCCC1)C(=O)[C@H](CC(=O)NCc1ccc(OC)c(OC)c1)C2	0	.	.	.	6	.	.	.	.	.	.
O=C(CSc1nnnn1C1CC1)N1CCN(c2ccccc2F)CC1	-6	0	-8	-6	3	-1	.	.	.	.	.
COc1cc2nc(Nc3ccc(F)cc3)nc(N)c2cc1OC	-9	63*	51*	67*	-321	-2	66*	63*	90*	61*	70*
O=C(Nc1ccc2c(c1)oc1ccccc12)c1ccc2c(c1)OCO2	12	26	10	61*	-17	-5	-6	7	7	4	3
O=C(COC(=O)c1cc(Cl)ccc1[N+](=O)[O-])NCc1ccc(Cl)cc1Cl	-4	-6	-3	11	-67	1	.	.	.	.	.
O=C(Nc1ccc(CSc2ccccc2)cc1)c1ccco1	2	84*	69*	89*	0	-2	7	63*	95*	72*	38
SMILES	EBI2 block	SENP6 block	SENP8 block-1	SENP7 inh	SENP8 block-2	AHR act	SENP8 conf	SENP6 conf	SENP7 confirm	Casp3 select	Luc interf
COc1ccc(C=C2SC(=S)NC2=O)cc1	1	.	.	.	25	.	.	.	.	.	.
CSc1nc(Nc2ccc(Cl)cc2)c(C#N)c(=O)[nH]1	3	5	12	-2	-5	8	.	.	.	.	.
CC(C)C(=O)Nc1ccc2nn(-c3ccc(F)cc3)nc2c1	-4	71*	53*	85*	-436	-4	16	31	66*	26	8
CC(OC(=O)c1ccc([N+](=O)[O-])s1)C(=O)NC1CCCCC1C (stereo unspecified)	-11	46	55*	11	30	0	-1	19	-4	-4	-14
Cc1ccc(NC(=O)c2ccc3nsnc3c2)c(Cl)c1	-4	62*	49	81*	-10	3	25	13	17	22	-5
COc1cc(-c2nc3cnccn3c2NC(C)(C)CC(C)(C)C)ccc1O	2	-22	7	1	-424	-1	.	.	.	.	.
Cc1ccc(-c2cc(-c3ccc(F)cc3)n[nH]2)c(O)c1	15	83*	79*	76*	2	.	86*	86*	95*	43	76*
CCOc1cccc(C(=O)Nc2nnc(-c3ccco3)s2)c1	-9	68*	60*	73*	-486	48*	20	17	23	28	6
Cc1ccsc1C(=O)Nc1ccc(OCc2ccccc2)cc1	3	91*	88*	98*	19	-5	1	84*	101*	95*	4
COc1cc(OC)cc(C(=O)Nc2ccc3c(c2)OCCO3)c1	5	98*	92*	96*	14	13	-4	95*	102*	96*	95*
C/C(=N\Nc1cccc2cccnc12)c1ccccc1O	31	82*	77*	88*	-6	50*	7	18	22	25	3
COc1ccc2nc(NC(=S)N(C)C)sc2c1	-1	81*	67*	76*	18	-10	80*	79*	94*	69*	79*

Compound activity as filed in PubChem BioAssay.
